Screening results (PubChem)
LMNA splice mod: modulators of lamin A splicing. HeLa LMNA splicing GFP/RFP minigene ratio, 48 h. Potency, µM (highest dose often 46.1 µM), for the others: at the top dose ratio change, negative = inhibition, most hits filed as inhibitors. actives 0.01% (n = 200,000); active = well fitted inhibition curve with a large enough effect in the signal ratio, with a control signal flat, not every such curve was filed as active; inconclusive = small, poorly fitted or top-dose-only effect, or effect the other way, or a change in a side signal; the % refers to the signal ratio
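S3 HeLa stable clones carrying a lamin A-EGFP splicing minigene plus DsRed2 were seeded at 600 cells/well in Opti-MEM with 2% FBS, pin-dosed and incubated 48 h at 37°C. Acumen cytometry (488 nm) gave the GFP/RFP total-intensity ratio.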
GCN5L2 inh: blocks human GCN5L2 histone acetyltransferase; Q92830; GCN5L2 HAT assay, ThioGlo1 CoA-SH fluorescence; Potency, µM (doses to about 58.9 µM), inactives show at the highest dose activity change, negative = inhibition, hits mostly inhibitors; actives 0.21% (n = 390,000)
Target sequence (Q92830 whole entry, looked up): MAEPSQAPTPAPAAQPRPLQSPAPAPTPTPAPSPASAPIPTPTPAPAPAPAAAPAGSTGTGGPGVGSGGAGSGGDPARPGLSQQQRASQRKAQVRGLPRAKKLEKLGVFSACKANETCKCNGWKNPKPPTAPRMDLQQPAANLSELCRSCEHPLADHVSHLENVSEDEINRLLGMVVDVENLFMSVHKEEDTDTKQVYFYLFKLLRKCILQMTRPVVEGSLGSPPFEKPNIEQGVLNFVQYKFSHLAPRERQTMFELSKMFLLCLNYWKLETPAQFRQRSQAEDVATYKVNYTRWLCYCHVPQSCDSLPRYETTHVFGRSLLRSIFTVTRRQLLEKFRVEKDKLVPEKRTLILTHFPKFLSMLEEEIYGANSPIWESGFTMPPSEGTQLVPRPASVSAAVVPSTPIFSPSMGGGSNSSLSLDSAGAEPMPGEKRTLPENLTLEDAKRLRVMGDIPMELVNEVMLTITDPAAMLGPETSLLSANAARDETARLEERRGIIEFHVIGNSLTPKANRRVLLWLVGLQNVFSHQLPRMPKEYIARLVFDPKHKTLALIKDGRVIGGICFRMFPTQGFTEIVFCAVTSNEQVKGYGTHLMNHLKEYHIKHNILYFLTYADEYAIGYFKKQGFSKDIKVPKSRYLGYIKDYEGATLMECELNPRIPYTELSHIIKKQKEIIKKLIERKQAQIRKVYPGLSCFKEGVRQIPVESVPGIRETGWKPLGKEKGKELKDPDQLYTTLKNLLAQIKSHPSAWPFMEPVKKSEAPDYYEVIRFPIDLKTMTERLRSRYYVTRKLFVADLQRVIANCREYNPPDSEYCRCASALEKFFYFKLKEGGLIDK
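Preincubate 20nM GCN5L2 with compound 15 min, RT → add 50uM ThioGlo1 + 75uM H3(1-25) + 70uM acetyl-CoA → read fluorescence 0 and 20 min. Primary qHTS; fluorescent artifacts likely.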
RECQ1 inh: blocks DNA unwinding by human RECQ1; P46063; RECQ1 DNA unwinding, red fluorescence kinetic read; Potency, µM (titrated, usually from 57.3 µM), without a hit: at the highest dose activity, negative = inhibition, most hits filed as inhibitors; actives 0.54% (n = 240,000);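 also: plate controls were vehicle for no effect and no enzyme for full effect; nearly all actives have a fitted effect of over 30% in size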
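RECQ1T1 50 nM; forked duplex (20 bp + 30-nt ss tails) 200 nM, ATP 2 mM final; pH 8.0, 2 mM MgCl2, 2.5 ug/ml poly(dI-dC); 15 min compound preincubation; discontinuous kinetic read over 2 h at RT.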
TDP1 block: TDP1 (human) enzyme inhibition. actives 0.28% (n = 350,000). recombinant TDP1, AlphaScreen DNA substrate cleavage. Q9NUW8. Potency, µM (top dose mostly 130 µM), for inactives: at the top dose activity change, negative = inhibition, hits mostly inhibitors. AID 485290; also: nearly all actives have a fitted effect of over 40% in size
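AlphaScreen read-out: signal falls as enzyme removes the 3' tyrosine-FITC from a 5'-biotinylated DNA oligo (15 nM, 5 min, RT). Enzyme was E. coli-made recombinant Tdp1 at 1 nM, exposed to compound for 15 min beforehand; beads 10 ug/ml, 10 min.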
BLM inh: blocks DNA unwinding by human BLM helicase. P54132. recombinant BLM DNA unwinding, fluorescence dequenching. Potency, µM (highest dose often 56.1 µM), for inactives: at the highest dose activity change, negative = inhibition, most hits filed as inhibitors. actives 0.2% (n = 350,000). AID 2528;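 also: plate controls were vehicle for no effect and no enzyme for full effect; nearly all actives have a fitted effect of over 35% in size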
APEX1 inh: APE1 (human) endonuclease inhibition. P27695. recombinant APE1, TAMRA/BHQ-2 abasic DNA cleavage fluorescence. Potency, µM (titrated, usually from 65.8 µM), for the others: at the highest dose activity change, negative = inhibition, most hits filed as inhibitors. actives 0.35% (n = 350,000). AID 2517;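 also: plate controls were vehicle for no effect and reference inhibitor for full effect; nearly all actives have a fitted effect of over 55% in size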
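0.75 nM APE1 + cpd, 15 min RT; start w/ 50 nM TAMRA/BHQ-2 THF-abasic dsDNA; kinetic fluor 525/598 nm ×3 reads @60 s; Δ(read3−read1); normalized to DMSO and NSC13755 control wells.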
Numbers without * were called inactive; i = inactive; ? = inconclusive; · = no result given; [ ] = remark or other dose. Only some compounds are listed: those with a hit (about 0.9% of all), similar ones and a draw of the others. Unless noted, calls follow the shape of the dose curve; as a rule, active = well fitted curve in the direction sought with a large enough effect; inconclusive = small, poorly fitted or top-dose-only effect, or another doubt; inactive = no such curve, though single readings can be large; an effect the other way counts as inactive or inconclusive. Unless noted, % is scaled to controls: 0 for no effect and ±100 for the full control effect; potency is read from the fitted curve at half-maximal effect.

SMILES | LMNA splice mod | GCN5L2 inh | RECQ1 inh | TDP1 block | BLM inh | APEX1 inh
Cc1cc(C2(c3ccc(O)c(C)c3)OC(=O)c3ccccc32)ccc1O | ? | -11.1% | -11.4% | · | -16.5% | ?
O=C(CSc1nnc(-c2cccc([S+](=O)([O-])N3CCCC3)c2)n1-c1ccccc1)Nc1ccc2c(c1)OCCO2 | · | · | · | · | · | 17.4%
COc1cc(N=c2ssnc2Cl)cc(OC)c1 | 8.8% | 22.4µM* | 5.3% | -2.3% | 1.7% | -8.2%
Cc1cc(C)c2c(c1)NC(C(=O)O)C1CC=CC21 (configuration not stated) | · | 28.2µM* | · | -9.5% | -6.8% | -16.7%
CCCCC(=O)N/N=C/c1ccc(-c2ccc([N+](=O)[O-])cc2)o1 | 8.0%[46 µM] | 0.5% | -5.9% | 0.0% | -3.0% | 0.6%
COc1cccc(NC(=O)CN2C(=O)NC3(CCCC3)C2=O)c1 | · | -5.2% | · | -4.1% | -1.3% | -2.8%
[O-][n+]1onc2c1CCC(=N/O)/C2=N\Nc1ccccc1 | · | ? | ? | 6.3% | 31.6µM* | ?
Cc1o[nH]c(=O)c1CCC(N)C(=O)O (configuration not stated) | · | -15.6% | -11.4% | 0.0% | · | -9.7%
O=C(O)C1C2C=CC3(O2)C1C(=O)N1c2ccccc2C2OCCC2C13 (configuration not stated) | 4.3% | · | -0.2% | 39.8µM* | -5.5% | ?
CC(=O)Nc1sc2c(c1-c1nc3ccccc3s1)CN(C(C)C)CC2 | · | -13.3% | · | 1.2% | · | 11.9µM*
COc1ccc(/C=C/C(=O)O)cc1S(=O)(=O)NC1CCS(=O)(=O)C1 (configuration not stated) | · | 2.1% | i | 50.1µM* | 3.1% | -3.5%
CC(=O)Nc1ccc(-c2csc(N3CCC(C(N)=O)CC3)n2)cc1 | · | · | · | · | · | -1.0%
c1ccc2[nH]c(CSc3ncnc4c3oc3ccccc34)nc2c1 | -13.6% | 39.8µM* | -6.5% | 6.2% | 3.9% | -5.6%
Clc1nssc1=Nc1ccc(Br)cc1 | · | 8.91µM* | i | -1.2% | -4.0% | 21.3%
Cc1ccc(NS(=O)(=O)c2ccc3c(c2)CCC(=O)N3)cc1Cl | · | · | · | -4.4% | · | ·
Cc1coc2c(C)c3oc(=O)c(CCC(=O)N[C@@H](C)C(=O)N[C@@H](Cc4ccccc4)C(=O)O)c(C)c3cc12 | · | -4.5% | · | · | -5.6% | 13.4µM*
COc1cc(C(C)C)c2c(c1)S(=O)(=O)N(COc1cc(=O)n3cccc(OCCN4CCCCC4)c3n1)C2=O | · | -19.4% | -12.3% | 16.7% | -0.5% | -2.5%
O=C(N/N=C/c1cn(Cc2ccccc2)c2ccccc12)c1cc(O)cc(O)c1 | · | -6.9% | · | -14.5% | -14.9% | 15µM*
O=C(O)c1ccc(N/N=C/c2cn(Cc3ccc(F)cc3)c3ccccc23)cc1 | · | -11.7% | -6.1% | 4.8% | -8.0% | -6.8%
COc1ccc(SCC(CC(C)C)N2CCN(C)CCC2=O)cc1 (configuration not stated) | · | · | -0.9% | 2.6% | 3.5% | -0.7%
CC(=O)Nc1ccc(S(=O)(=O)NCCC(=O)OCC(=O)N2CCN(C(=O)c3ccco3)CC2)cc1 | · | -6.5% | · | 39.8µM* | -8.3% | ?
Cc1c(P(=S)(c2ccccc2)c2ccccc2)c2ccccc2n1CCCc1ccccc1 | · | · | · | 0.8% | · | ·
COC/C=C/C1=CC2=CC(=O)C(C)(OC(=O)c3cccs3)C(=O)C2=CO1 (configuration not stated) | · | · | i | 5.0% | 3.7% | 24.8%
Oc1cc2c(cc1O)C(c1ccccc1)CNCC2 (configuration not stated) | -28.5% | -6.5% | -6.6% | -4.1%[56.1 µM] | -16.0% | 1.0%
CNC(=S)NNC(=O)c1ccc(=O)n(Cc2ccc(Cl)cc2Cl)c1 | · | -4.3% | i | -3.1% | -4.0% | -2.4%
SMILES | LMNA splice mod | GCN5L2 inh | RECQ1 inh | TDP1 block | BLM inh | APEX1 inh
O=C(COc1ccc2c3c(c(=O)oc2c1)CCC3)Nc1ccc(CCO)cc1 | · | -2.0% | · | 39.8µM* | -11.1% | -6.3%
Cc1ccc(NC(=O)/C(=C\c2ccco2)NC(=O)c2ccco2)cc1 | · | -4.9% | · | · | -1.6% | -6.5%
COc1ccc(CCNc2ncnc3nc[nH]c23)cc1 | · | · | · | 0.8% | · | ·
Cc1cccc(C(=O)OC2CCN(C)CC2)c1 | 6.8%[46 µM] | -5.1% | -3.3% | 0.0% | -4.1% | -0.1%
c1ccc2c(c1)OCCc1c-2[nH]c2ccccc12 | · | 2.6% | · | · | -8.9% | 38.2%
CCc1cccc2c(C(=O)CCl)c[nH]c12 | ? | 3.8% | -12.3% | 5.5% | 3.0% | -4.6%
COc1cccc(NC(=O)CN2C(=O)NC(C)(c3ccc(C)cc3)C2=O)c1 (configuration not stated) | · | -0.8% | · | 39.8µM* | 3.3% | 31.5%
COc1ccc(C2=Nn3c(nnc3-c3ccccc3Cl)SC2)cc1OC | · | · | · | · | · | -9.5%
Cc1noc(C)c1-c1nc(Nc2ccncc2)c2ccccc2n1 | ? | -18.2% | -6.0% | 28.2µM* | -5.7% | -7.9%
Cc1cc(C)nc(NN2C(=O)/C(=C/c3ccccc3)SC2=S)n1 | 0.9% | 3.8% | -6.4% | -7.8% | -1.0% | 0.0%
O=C(O)CN(CC(=O)O)CC1=CC2C(=CC1=O)Oc1cc(O)c(CN(CC(=O)O)CC(=O)O)cc1C21OC(=O)c2ccccc21 (configuration not stated) | · | · | · | · | · | 12.6µM*
COC(=O)c1c(NC(=O)COC(=O)c2ccc(Cl)cc2[N+](=O)[O-])sc2c1CCCCC2 | -7.9% | 28.2µM* | -9.6% | 5.3% | 1.6% | -0.8%
Cc1cccc(NC(=O)CNC(=O)c2cccc(-n3cccc3)c2)c1C | · | ? | · | · | · | 1.89µM*
Cc1n[nH]c(C)c1CCCCOc1ccccc1F | · | -2.7% | · | · | -4.1% | 13.1%
Nc1nc(-c2ccccc2)c(N=Nc2cccc3ccccc23)s1 | ? | -11.9% | 35.5µM* | 10.8% | -14.6% | ?
